Screening results: PubChem BioAssay, National Center for Advancing Translational Sciences (NCATS)
The list is not random: actives were taken first. Their share in the collection is about 21%.
Cycloheximide cs – counter-screen for Shiga toxin inhibitors: cycloheximide protein synthesis inhibition; actives 12% (n = 300,000); max response, %; cell reporter, cycloheximide protein synthesis inhibition counterscreen; in the data active = max response mostly above about 13%, no sharp cut-off; inactive = mostly below about 14%; also: read at 38.3 µM for the half of the compounds with a filed dose; 0% is about no effect
Pf growth 96h – P. falciparum growth inhibition at 96 hours | P. falciparum luciferase reporter growth, 96 h | Potency, µM (top dose mostly 28.7 µM), without a hit: top-dose activity change, negative = inhibition, hits mostly inhibitors | actives 6.9% (n = 320,000) | AID 504834; also: potency is read from the fitted curve at half-maximal effect; % is scaled to controls: 0 for no effect and ±100 for the full control effect
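P. falciparum expressing integrated firefly luciferase, in erythrocytes at 2% hematocrit, 0.05% parasitemia, incubated with compounds 96 h at 37 C, 5% CO2. Growth inhibition read as loss of luminescence; two-generation exposure targets delayed-death apicoplast inhibitors.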
Pf growth 48h – inhibits P. falciparum growth in the first generation, 48 h. actives 5.9% (n = 310,000). Potency, µM (doses to about 28.7 µM), for the others: at the highest dose activity change, negative = inhibition, usual class: inhibitors. P. falciparum luciferase growth in erythrocytes, 48 h. AID 504832; also: potency is read from the fitted curve at half-maximal effect; % is scaled to controls: 0 for no effect and ±100 for the full control effect
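In quantitative HTS format, infected erythrocytes bearing luciferase-reporter parasites were treated for a single generation at 37 C. Luminescence after adding detection reagent served as the growth measure.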
NS1 inh – blocks influenza NS1 protein function; Potency, µM (doses to about 46.1 µM), for inactives: at the highest dose activity, positive = more growth; actives 0.4% (n = 270,000); calls by dose curve; also: potency is read from the fitted curve at half-maximal effect; actives are rising curves; nearly all actives have a fitted effect of over 50% in size
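OD600 was taken as the measure of yeast growth restored by compound in an NS1-expressing S. cerevisiae strain. Cells had been washed out of glucose medium and diluted 1:100 into galactose -URA medium, pH 6.0.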
Shiga inhibitor – Shiga toxin inhibition | Vero cells, Shiga toxin protein synthesis inhibition reporter | actives 9.2% (n = 290,000) | inhibition, % at 38.7 µM; in the data active = inhibition mostly above about 28%, no sharp cut-off; inactive = mostly below about 43%; also: 0% is about no effect
SARS PLP yeast – blocks SARS-CoV papain-like protease in a yeast assay; S. cerevisiae expressing SARS-CoV PLpro, growth rescue; Potency, µM (titrated, usually from 32.9 µM), for the others: top-dose activity, positive = growth rescue, usual class: activators; actives 0.19% (n = 330,000); AID 485353; calls by dose curve; also: potency is read from the fitted curve at half-maximal effect; 0% is about no effect; nearly all actives have a fitted effect of over 55% in size
An asterisk follows results filed as active; u = inconclusive; x = not tested or not shown; [ ] = dose if it differs, or a comment. Unless noted, calls follow the shape of the dose curve; as a rule, active = well fitted inhibition curve with a large enough effect; inconclusive = small, poorly fitted or top-dose-only effect, or another doubt; inactive = no such curve, though single readings can be large or run the other way.

SMILES | Cycloheximide cs | Pf growth 96h | Pf growth 48h | NS1 inh | Shiga inhibitor | SARS PLP yeast
CC(/C=C/c1ccc2c(c1)OCO2)=N/NC(=O)c1ccc(C)nc1 | 1.0 | -26.0% | -4.8% | -4.0% | -11.6 | -3.9%
COc1ccccc1CCNC(=O)c1ccoc1C | 19.3* | 12.9% | 2.0% | -53.6% | 32.4 | -10.6%
CCN(CC)S(=O)(=O)c1ccc(OCC(=O)NCc2ccccc2)cc1 | -1.1 | 9.28µM* | u | -16.7% | -3.4 | 0.1%
CCOc1ccc(OCc2ccc(C(=O)NCc3ccncc3)o2)cc1 | 17.0* | -3.6% | 3.2% | -1.8% | 25.5 | -1.2%
COC(=O)C1=C(c2ccccc2OCc2ccccc2)C[C@@H]2CC[C@H]1N2C(=O)NCCc1ccc(F)cc1 | x | u | 10.4µM* | x | x | 3.5%
COC(=O)C1=C(c2ccccc2OCc2ccccc2)C[C@@H]2CC[C@H]1N2C(=O)NCc1cccc(C(F)(F)F)c1 | x | u | 10.4µM* | x | x | -3.5%
CS(=O)(=O)N(CC(=O)N1CCc2ccccc2C1)c1ccc(Cl)cc1F | 0.1 | -3.2% | 0.0%[0.00184 µM] | -7.6% | -5.7 | 3.1%
Cc1cc(C)nc(Nc2n[nH]c(-c3cccc4ccccc34)n2)n1 | 19.0* | u | u | 9.8% | 27.2 | 1.8%
Cn1c2ccccc2c(=O)c2ccc(C#Cc3ccc(N)cc3)cc21 | 25.6* | 9.28µM* | -25.1% | -17.9% | 20.4 | -29.5%
CC(=O)c1ccc(NC(=O)c2ccn[nH]2)cc1 | 35.0* | -1.7% | 71.6% | -0.9% | 64.9* | -11.0%
Fc1cccc(Cl)c1CSc1ccc(-c2cccnc2)nn1 | 35.5* | u | 27.3% | x | 143.3* | -11.0%
N#C/C(=C\c1ccc(F)cc1F)S(=O)(=O)c1ccccn1 | -1.4 | 12.0% | 14.5% | 5.2% | -3.7 | 0.7%
C=C1C(=O)[C@@]23[C@H](O)C[C@@H]4C(C)(C)CC[C@H](O)[C@@]4(C)[C@@H]2CC[C@@H]1[C@H]3O | -6.6 | u | 14.7µM* | -17.6% | -15.3 | -4.5%
O=C(CSc1ccc2nnc(-c3ccccn3)n2n1)Nc1cccc(F)c1 | 8.0 | 13.1µM* | u | 12.1% | 8.6 | -8.9%
CCCNc1c(NC(=O)COc2ccc(Cl)cc2)c(=O)oc2ccccc12 | -2.8 | u | 0.0657µM* | 6.1% | -8.3 | 1.4%
O=C(c1cc(COc2ccc(F)cc2Cl)on1)N1CCCC(c2ccccc2)C1 (stereo not given) | 6.4 | -9.0% | u | 16.6% | 8.8 | -0.6%
COC(=O)c1ccc(Cn2nc(-c3cc(C)ccc3C)ccc2=O)cc1 | -1.7 | 32.2% | 12.8% | -1.4% | -4.5 | -3.4%
Cc1cc(C)c(C#N)c(SCC(=O)Nc2ccccc2C(N)=O)n1 | 23.3* | -6.0% | 10.1% | 5.9% | 51.4* | -4.3%
COc1ccc(-n2nc3c(c2NC(=O)CCCCl)CSC3)cc1 | 16.4* | u | u | 2.7% | 28.1 | -3.9%
CC(C(=O)N1CCc2ccccc21)N1CCN(S(=O)(=O)c2cccc(C(F)(F)F)c2)CC1 (stereo not given) | x | 13.1µM* | 11.7µM* | x | x | -11.5%
CCn1cc(NC(=O)CCl)c(C)n1 | 6.3 | u | u | 2.1% | 18.3 | 3.0%
COc1ccc(C(CNC(=O)CCNC(=O)c2ccccc2Cl)N2CCCC2)cc1 (stereo not given) | x | u | -4.5% | x | x | -0.5%
Cc1ncc([N+](=O)[O-])n1CC(=O)N/N=C/c1ccc(F)cc1 | 0.2 | u | 1.4% | x | -11.1 | 1.7%
CC(C)(c1ccccc1)c1ccc(OCC(O)CNC2CCN(Cc3ccccc3)CC2)cc1 (stereo not given) | -5.7 | 2.08µM* | 3.29µM* | x | -28.4 | -12.2%
Clc1ccc(CSc2ccc(-c3cccnc3)nn2)cc1 | 27.1* | u | 18.1% | x | 32.9 | -9.2%
SMILES | Cycloheximide cs | Pf growth 96h | Pf growth 48h | NS1 inh | Shiga inhibitor | SARS PLP yeast
S=c1[nH]nc(-c2ccccn2)n1/N=C/c1c(Cl)cccc1Cl | -1.3 | -10.5% | -0.1% | 2.4% | -3.0 | -1.4%
O=C(COC(=O)/C=C/c1ccccc1Cl)NC1CCCC1 | x | -18.3% | -4.8% | x | x | 0.7%
CCCCNC(=S)Nc1cccc(C(C)=O)c1 | -3.3 | -8.2% | 9.7% | -5.8% | -6.7 | 4.8%
Cc1ccc(C(C)(C)C)cc1S(=O)(=O)Nc1cccc(C(=O)N2CCN(c3ccccn3)CC2)c1 | x | u | -35.4% | x | x | -1.4%
COc1ccc(OC)c(Nc2nc(-c3sc(C)nc3C)cs2)c1 | 11.0 | -17.2% | 14.7µM* | -52.0% | 48.7 | -13.9%
Cc1cc(NC(=O)CSc2nnc3c(C)cc4cc5c(cc4n23)OCO5)no1 | -7.5 | -18.7% | 7.4% | 13.8% | -9.4 | 4.8%
O=C(COC(=O)/C=C/C(=O)OCC(=O)Nc1ccccc1F)Nc1ccccc1F | -2.3 | 25.1% | u | 2.1% | -2.1 | -0.1%
O=S(=O)(c1cccc2c(Cl)cccc12)N1CCCNCC1 | x | x | x | -11.1% | x | x
COc1ccc(OC)c(Nc2nc(-c3sc(NC(=O)C(C)(C)C)nc3C)cs2)c1 | 1.8 | 3.29µM* | 9.28µM* | 12.0% | -7.8 | -2.1%
CSc1ccccc1NC(=O)C1CC(c2ccccc2O)=NO1 (stereo not given) | 41.0* | x | -5.9% | -11.1% | 93.4* | 0.7%
Cc1ccc(Cl)c(NC(=O)CSc2n[nH]c(=O)n2C2CC2)c1Cl | x | u | -1.4% | x | x | -4.9%
CCN(CC)C(=O)CC(c1ccc(N(C)C)cc1)c1c(O)cc(OC)cc1OC (stereo not given) | -0.6 | u | u | -21.0% | -2.5 | 0.3%
COC(=O)c1ccc(N=NNc2ccc(C(=O)OC)cc2)cc1 | 122.1* | 3.5% | 271.9% | 12.4% | 126.6* | u
CN(C(=O)c1ccc(NC(=O)C2CCCN(C(=O)OC(C)(C)C)C2)cc1)C1CC1 (stereo not given) | x | x | x | x | x | 4.1%
COC(=O)c1ccc(OCC(O)CN2CCN(CC(O)COc3ccc(C(=O)OC)cc3)CC2)cc1 (stereo not given) | -2.2 | 76.9% | u | 0.1% | -8.6 | -0.8%
CCCCCCn1c(=O)[nH]c2c(c1=O)CCC2 | 3.7 | 16.2% | 4.3% | -0.5% | 12.0 | -2.2%
Cc1cccc(NC(=O)NC(C)CCc2ccccc2)c1 (stereo not given) | 21.2* | u | u | -30.2% | 12.5 | -4.4%
O=C(NCCN1CCOCC1)N1c2ccccc2Sc2ccccc21 | -4.2 | 37.2% | -3.0% | 3.9% | -2.0 | -0.1%
CC(=O)Oc1c(C(=O)c2nnc(C)o2)c(=O)n(C)c2ccccc12 | -1.7 | 4.2% | -1.9% | -7.1% | 3.2 | -1.2%
COc1ccc(OC)c2sc(N3CCc4ccccc4C3)nc12 | 18.4 | -1.0% | u | x | 51.2 | -9.6%
